The list is not random: actives were taken first. Their share in the collection is about 20%.
Pf growth 96h: inhibits malaria parasite growth, 96 h; P. falciparum luciferase reporter growth, 96 h; Potency, µM (doses to about 28.7 µM), without a hit: top-dose activity change, negative = inhibition, most hits filed as inhibitors; actives 6.9% (n = 320,000); AID 504834; further: potency means the concentration at half of the fitted maximal effect; on the % scale 0 is the no-effect control and ±100 the full control effect
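Infected RBCs, 2% Hct / 0.05% parasitemia final; luciferase-reporter P. falciparum; cpd 96 h, 37 C, 5% CO2; luciferase detection reagent; luminescence.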
Pf growth 48h: inhibits P. falciparum growth in the first generation, 48 h. P. falciparum luciferase growth in erythrocytes, 48 h. Potency, µM (highest dose often 28.7 µM), for the others: top-dose activity change, negative = inhibition, actives largely listed as inhibitors. actives 5.9% (n = 310,000). AID 504832; further: potency means the concentration at half of the fitted maximal effect; on the % scale 0 is the no-effect control and ±100 the full control effect
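Erythrocytes infected with P. falciparum carrying an integrated firefly luciferase reporter (2% hematocrit, 0.1% parasitemia final) were exposed to compounds in RPMI 1640 with 0.5% Albumax at 37 C, 5% CO2. Growth inhibition was scored as reduced luminescence.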
Shiga inhibitor: inhibitors of Shiga toxin in Vero cells; actives 9.2% (n = 290,000); Vero cells, Shiga toxin protein synthesis inhibition reporter; AID 2315; inhibition, % at 38.7 µM; in the data active means inhibition mostly above about 28%, no sharp cut-off; inactive means mostly below about 43%; further: 0% is about no effect
HCMV inh: blocks human cytomegalovirus replication. actives 4.5% (n = 410,000). AID 1259415. activity change, negative = inhibition, % at 57.5 µM. HFF cells, HCMV-luciferase reporter, 72 h; active compounds read low; in the data active means activity change below about -60%; inconclusive means no clear call, values can overlap the other calls; inactive means above about -39%; further: on the % scale 0 is the no-effect control and ±100 the full control effect
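HFF cells seeded 16 h at 37C, treated with compounds, infected with luciferase-reporter HCMV at MOI 1 PFU/cell; luciferase read at 72 h post infection, normalized to buffer-only and Salinomycin controls.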
CHX counter: counter-screen hit for Shiga toxin inhibitors, cycloheximide; actives 12% (n = 300,000); cell reporter, cycloheximide protein synthesis inhibition counterscreen; max response, %; in the data active means max response mostly above about 13%, no sharp cut-off; inactive means mostly below about 14%; further: read at 38.3 µM for the half of the compounds with a filed dose; 0% is about no effect
Starred values were filed as active, the others as inactive; i = inactive; ? = inconclusive; . = not tested or not shown. Unless noted, the call rests on the fitted dose curve; in most records, active means well fitted inhibition curve with a large enough effect; inconclusive means small, poorly fitted or top-dose-only effect, or another doubt; inactive means no such curve, though single readings can be large or run the other way.

SMILES	Pf growth 96h	Pf growth 48h	Shiga inhibitor	HCMV inh	CHX counter
Cc1ccc2c3c1C1(C(=O)N3C(C)(C)CC2C)C(C#N)=C(N)Oc2cc(O)ccc21 (stereo unspecified)	i	-21.1%	27.0	-19.6	-6.5
Cc1ccc(C)c(NC(=O)c2nc(Cl)ccc2Cl)c1	50.1%	36.0%	36.0	19.8	25.5*
O=C(Cn1c(NCCCO)nc2ccccc21)c1ccc(Br)cc1	-27.1%	.	-9.5	39.2	1.8
CCOC(=O)c1ccc(NC(=O)C2C3C=CC(O3)C2C(=O)O)cc1 (stereo unspecified)	-7.0%	-16.4%	29.4	.	12.8
COc1ccc(-c2nc3ccccc3o2)cc1OC	56.2%	88.5%	36.0*	165.8	36.2*
COc1ccccc1CNc1ncc(-c2ccccc2)n1C	-9.3%	-12.8%	40.3*	36.8	21.1*
CC(=O)CCc1ccc(OCC(O)CNC2CCCc3ccccc32)cc1 (stereo unspecified)	?	?	-6.1	-73.2*	-1.0
CCc1cc2c(NCc3ccccc3)nc(C)nc2s1	5.9%	162.7%	-4.4	-83.9*	-2.8
O=C(NCc1ccc(Cl)cc1)c1cnc2sc(N3CCOCC3)nn2c1=O	.	.	.	3.4	.
c1ccc2nc(SCc3cn4ccccc4n3)cnc2c1	?	0.0%	63.6*	?	39.9*
O=C(NCc1ccncc1)c1ccc(OCc2ccccc2)cc1	.	.	.	-2.3	.
Cc1c(OC(C)C(=O)NCC(O)c2ccccc2)ccc2c3c(c(=O)oc12)CCC3 (stereo unspecified)	10.4µM*	13.1µM*	-5.3	-34.2	-0.9
Cc1cc(CN2CCCC(N3CCc4ccccc4C3)C2)cc(C)c1O (stereo unspecified)	10.4µM*	?	-7.3	-18.3	-3.9
O=C(CNCCc1ccc(Cl)cc1Cl)NCc1ccco1	4.6%	13.6%	-11.1	-7.1	-1.3
CC(C)CCn1cnc2c(oc3nc4c(cc32)CCCC4)c1=O	-96.4%	0.0%	14.0	-38.1	24.2*
CCN[C@H]1CN(CCCOC)S(=O)(=O)c2sc(S(N)(=O)=O)cc21	47.7%	-29.9%	.	-24.2	.
O=c1c2ccccc2c(-c2ccccc2)nn1Cc1ccc(Cl)cc1	68.5%	?	-6.4	22.4	-0.6
O=C(N/N=C(\c1ccccc1)c1ccccn1)c1cccc([N+](=O)[O-])c1	?	?	-4.5	.	4.9
COc1ccc(CC(=O)NC(C)c2nnc(SCC(=O)c3ccc(OC)cc3)n2C)cc1 (stereo unspecified)	?	13.9%	2.6	?	-1.1
COc1ccc(NC(=O)CN2C(=O)C3(SCC(=O)N3c3ccccc3)c3ccccc32)cc1Cl (stereo unspecified)	.	.	.	-13.6	.
COc1ccc(C2CC(c3ccccc3)=NN2S(=O)(=O)c2ccc(C)cc2)c(OC)c1 (stereo unspecified)	11.7µM*	?	61.4	-62.6*	12.7
CCN(CC)c1ccc(NC(=O)COCc2cc(-c3ccc4c(c3)OCO4)on2)c(C)c1	.	.	.	-17.2	.
Cc1nnc(SCc2nc3ccccc3s2)n1N	195.1%	100.7%	76.1*	51.9	43.7*
COC(=O)c1c(C)[nH]c(C(=O)OCc2ccc(F)cc2)c1C	193.1%	118.2%	133.9*	87.2	78.2*
CCOc1ccc(/C=C/C(=O)c2ccccc2)cc1	184.5%	111.9%	43.4	53.6	31.0*
SMILES	Pf growth 96h	Pf growth 48h	Shiga inhibitor	HCMV inh	CHX counter
Cc1ccc(OCC(=O)N2CCC(Cc3ccccc3)CC2)c([N+](=O)[O-])n1	?	?	.	-74.2*	.
CCOCCn1ccc2c(OCC(=O)Nc3ccccc3OC)cccc2c1=O	?	?	.	11.8	.
CC(=O)N1CCN(c2ccc(NC(=O)c3cccc(F)c3)cc2)CC1	.	.	.	26.4	.
CCCCOc1ccc(Nc2nc(C)cc(C)c2C#N)cc1	10.4µM*	7.5%	7.0	67.8	-1.3
Cc1ccc(NC(=O)C(C)Sc2nc(=O)cc(N)n2-c2cccc(C)c2)cc1 (stereo unspecified)	.	.	.	-15.5	.
O=C(CSc1nc2cc(Cl)ccc2o1)NCCc1ccccc1	-15.2%	-6.2%	-23.9	?	-2.3
COc1ccc(N2C(=O)NC(NC(=O)c3cccnc3)(C(F)(F)F)C2=O)cc1 (stereo unspecified)	?	-13.6%	-10.5	-18.3	-5.4
CCc1ccc(CN(C(=O)COc2c(C)cccc2C)C2CCS(=O)(=O)C2)cc1 (stereo unspecified)	?	?	-3.1	-108.7*	11.3
CCC(=O)N1CCc2cc(Br)cc(S(=O)(=O)CCC(=O)NCCc3ccccc3Cl)c21	.	.	.	-8.0	.
CC(=O)N(C)c1ccc(NC(=S)NCC(C)C)cc1	22.6%	38.0%	35.3	-11.9	15.2*
Cc1ccc(NC(=O)c2cnn(-c3ccccc3)c2C)cc1	132.6%	92.2%	.	38.6	32.5*
CCOc1ccc(C(=O)OCC(=O)N2CCCC2)cc1	27.4%	57.9%	58.9*	-10.1	27.2*
C=CCn1c(SCCOc2ccc(OC)cc2)nnc1C(C)NC(=O)c1ccc(OC)cc1 (stereo unspecified)	6.57µM*	.	7.7	10.6	4.1
O=C1C(=O)c2cccnc2-c2ncccc21	.	.	.	-99.1*	.
O=C(c1cc2ccccc2o1)N1CCN(c2ccccc2Cl)CC1	7.38µM*	.	12.2	14.3	5.0
COc1cc2c(cc1OC)-c1cc(Nc3ccccc3Br)nc(=O)n1CC2	?	?	-0.5	-27.9	16.9*
O=C(C(c1ccccc1)c1ccccc1)N1CCC(c2nc(-c3ccccc3Cl)no2)CC1	.	.	.	-16.1	.
Cc1cccc(Cc2nnc(CCC(=O)N(C)CCc3ccccc3)o2)c1	11.7µM*	-28.0%	61.5*	29.2	47.8*
COc1ccc(CNC(=O)CC[C@H]2O[C@@H](n3ccc(=O)[nH]c3=O)[C@H](O)[C@@H]2O)cc1	.	.	.	11.1	.
COc1ccc(NC(=O)/C(=C/c2ccc(OC(C)=O)c(OC)c2)NC(C)=O)cc1	-21.3%	-13.5%	-4.4	35.4	0.5
COc1cc(CCC(=O)N2CCN(c3cccc(C)c3C)CC2)cc(OC)c1OC	?	?	-5.0	-3.5	2.8
CCOC(=O)N1CCN(C(=O)c2cn(C)c3ccc(S(=O)(=O)N4CCOCC4)cc3c2=O)CC1	11.7µM*	9.4%	-14.3	-25.1	-1.9
CCCN1CCN(C(=O)c2cc(COc3ccc4ncccc4c3)on2)CC1	-23.1%	-7.8%	21.9	-67.8*	-2.3
Cc1cccc(C)c1NC(=O)CN(C)CC(=O)N1CC(=O)Nc2ccccc21	.	.	.	10.4	.
COc1ccc(CC(=O)Nc2ccc(-c3cn4ccc(C)cc4n3)cc2)cc1	.	-55.6%	15.8	-18.8	15.6*
SMILES	Pf growth 96h	Pf growth 48h	Shiga inhibitor	HCMV inh	CHX counter
O=C(Nc1ccccc1)c1ccc(CSc2ncccn2)cc1	201.2%	263.4%	106.5*	111.4	96.9*
O=C(Nc1cccc(O)c1)c1cc(-c2cccs2)on1	22.3%	243.9%	77.4*	-5.7	30.5*
CCc1cc(C(=O)N2CCCC(CCC(=O)N3CCN(c4ccccn4)CC3)C2)no1 (stereo unspecified)	-9.0%	-23.1%	5.7	?	-2.2
CCOC(=O)c1c(C)[nH]c(C)c1C(=O)CSc1nnc(-c2ccc(OC(F)F)cc2)o1	?	.	-12.4	?	-2.4
Cn1cnc(S(=O)(=O)N2CCC[C@@H]2c2noc3ccccc23)c1	.	.	.	-5.2	.
CCOC(=O)C1CCN(C(=S)Nc2ccc(CC)cc2)CC1	?	50.3%	53.5	-3.0	42.6*

Screens from PubChem.
